Source: PubChem (National Center for Advancing Translational Sciences (NCATS))
DT40 TDP1 CPT: qHTS for Inhibitors of human tyrosyl-DNA phosphodiesterase 1 (TDP1): qHTS in cells in presence of CPT; chicken DT40 Tdp1-/-;hTDP1 cells + 20 nM CPT, ATP luminescence, 48 h; Potency, µM (titrated, usually from 46.2 µM), inactives show top-dose activity change, negative = growth inhibition, usual class: inhibitors; 420,000 tested, 12% active; further: potency means the concentration at half of the fitted maximal effect; nearly all actives have a fitted effect of over 55% in size
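Chicken DT40 Tdp1-/- cells stably complemented with human TDP1 were seeded at 400 cells/well in medium containing 20 nM camptothecin, exposed to pin-transferred compounds, and grown at 37 °C for at least 48 hr. Viability was read as ATP luminescence.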
DT40 TDP1 no CPT: qHTS for Inhibitors of human tyrosyl-DNA phosphodiesterase 1 (TDP1): qHTS in cells in absence of CPT. 420,000 tested, 15% active. Potency, µM (doses to about 46.2 µM), without a hit: at the top dose activity change, negative = growth inhibition, actives largely listed as inhibitors. DT40 Tdp1-/- hTDP1 cells, no CPT, ATP luminescence, 48 h; further: potency means the concentration at half of the fitted maximal effect; nearly all actives have a fitted effect of over 55% in size
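Chicken DT40 Tdp1-/- cells stably complemented with human TDP1 were seeded at 400 cells/well with DMSO in place of 20 nM camptothecin. After compound pinning, cells grew at least 48 hr at 37 °C; viability read by CellTiter-Glo luminescence.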
IL-1B inflam inh: qHTS for Inhibitors of Inflammasome Signaling: IL-1-beta AlphaLISA Primary Screen | activity change, % at 57.5 µM | 360,000 tested, 4.7% active | THP-1 LPS/ATP IL-1B secretion, AlphaLISA, 16 h; stronger effect = lower value; in the data active means activity change below about -50%; inconclusive means mostly about -30% to -49%
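THP-1 cells pretreated 1 hr with compounds (up to 57.5 uM final), then stimulated with LPS (250 ng/mL final) plus ATP (1.25 mM final); secreted IL-1B measured by AlphaLISA after 16 hr, decreased signal indicating inhibition.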
HT1080-NT tox: qHTS for induction of synthetic lethality in tumor cells producing 2HG: qHTS for the HT-1080-NT fibrosarcoma cell line; HT-1080-NT fibrosarcoma viability, CellTiter-Glo ATP luminescence, 48 h; Potency, µM (doses to about 46.1 µM), for the others: at the top dose activity, negative = less viability, actives largely listed as cytotoxic; 360,000 tested, 1.6% active; AID 686970, 2013;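 further: NT is the 2HG producing partner of a matched IDH1 knockdown line; potency means the concentration at half of the fitted maximal effect; 0% = DMSO-treated cells and -100% = media-only wells without cells; nearly all actives have a fitted effect of over 55% in size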
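Viability by CellTiter-Glo luminescence after 48 h compound exposure at 37C of HT-1080-NT cells (750/well, RPMI, 5% FBS). % activity scaled between DMSO wells and medium-only wells, then curve-fitted and categorized by curve class.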
HT1080 IDH1KD tx: qHTS for induction of synthetic lethality in tumor cells producing 2HG: qHTS for the HT-1080-IDH1KD cell line; HT-1080 IDH1 knockdown viability, ATP luminescence, 48 h; AID 686971, 2013; Potency, µM (series often up to 46.1 µM), inactives show top-dose activity, negative = toxicity, most hits filed as cytotoxic; 360,000 tested, 2% active;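 further: potency means the concentration at half of the fitted maximal effect; 0% = DMSO wells and -100% = cell-free medium wells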
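HT-1080-IDH1KD cells (IDH1 knocked down), 750/well in RPMI with 5% FBS, treated with compound 48 h at 37 degrees C. Viability by CellTiter-Glo luminescence, normalised to DMSO and no-cell wells; concentration-response curves classed.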
* = called active by the depositor; ? = inconclusive; . = no result shown. In the library only some 19% were active in any assay of this set; here they are far more common. Unless noted, the call rests on the fitted dose curve; in most records, active means well fitted curve in the direction sought with a large enough effect; inconclusive means small, poorly fitted or top-dose-only effect, or another doubt; inactive means no such curve, though single readings can be large; an effect the other way counts as inactive or inconclusive. Unless noted, on the % scale 0 is the no-effect control and ±100 the full control effect.

SMILES | DT40 TDP1 CPT | DT40 TDP1 no CPT | IL-1B inflam inh | HT1080-NT tox | HT1080 IDH1KD tx
CC1=C(C(N)=O)C(c2ccc(C)cc2)n2nc(SCc3ccccc3F)nc2N1 (stereo unspecified) | -20% | -14% | . | . | .
CC1CC(C)CN(S(=O)(=O)c2ccc3c(c2)CC(C)N3C(=O)C2CCC2)C1 (stereo unspecified) | 23µM* | 15µM* | -2 | -23% | -28%
COC(=O)C1=C(Nc2ccc(C)cc2)C=C(C)C(C(=O)OC)C1c1ccc(OC)cc1 (stereo unspecified) | 16µM* | 26µM* | -5 | ? | ?
FC(F)(F)c1ccc(-c2noc(CN3CCCN(C4CCCCC4)CC3)n2)cc1 | 21µM* | 21µM* | ? | 4% | 8%
COc1ccc(-c2nc3ccc(NS(=O)(=O)c4ccc(C)cc4)cc3o2)cc1 | ? | 10µM* | . | . | .
COc1cc(/C=C2\C(=O)ON=C2c2ccccc2)cc(Cl)c1O | 16µM* | 18µM* | -15 | ? | ?
CCc1ccccc1NC(=S)N(CCN(C)C)C(C)c1ccccn1 (stereo unspecified) | -5% | -2% | 3 | 7% | -5%
COc1ccc(CCN(C)c2ncnc3sccc23)cc1OC | ? | -61% | -53* | -16% | -7%
Cc1sc2nc(CSc3nnnn3-c3ccc(Cl)cc3)[nH]c(=O)c2c1C | ? | 16µM* | 4 | -2% | -12%
COc1ccc(Cn2c(-c3ccco3)nc3oc4cc(OC)ccc4c(=O)c3c2=O)cc1 | ? | 16µM* | 0 | 14% | 13%
CC[C@]12c3[nH]c4ccccc4c3CCN1C(=O)C(CC(=O)NCCN1CCOCC1)C[C@@H]2C(=O)N1CCN(C(=O)C2CC2)CC1 (stereo partly specified) | 3% | -2% | 19 | 7% | 9%
COCCn1c(=O)c(C)nc2cncnc21 | 9% | 20% | . | . | .
Cc1ccc(CSc2ncc(Cl)c(C(=O)NCc3ccccc3)n2)cc1 | -28% | ? | . | . | .
COc1ccc(CC(=O)Nc2nn(C)c3nc4c(C)cccc4cc23)cc1 | -26% | ? | . | 11% | 0%
Cc1ccc(SC[C@H](Cc2ccccc2)N2CCN(CC(C)C)CCC2=O)cc1 | ? | 18µM* | -23 | 7% | 8%
CCOc1ccc(S(=O)(=O)Nc2ccc3c(c2)N(C(C)=O)CCC3)cc1 | ? | 18µM* | . | . | .
CN1CCN(C(=S)NC(=O)c2ccc(Br)cc2)CC1 | ? | 5.2µM* | -13 | 22% | 2%
O=C(NC1CCCCC1)C1CC(=O)N(Cc2ccccc2)C1 (stereo unspecified) | 4% | -13% | -7 | 11% | 10%
O=C(CN1CCN(c2nc(-c3ccccc3)cs2)CC1)NNC(=O)c1ccco1 | -28% | -26% | -18 | -17% | 0%
Cc1cccc(NC(=O)c2cc(N3CCOCC3)nc3ccccc23)c1 | 12µM* | ? | -22 | -1% | 0%
CCN(Cc1cccc(OC)c1)CC1CCCN(CCc2cccc(OC)c2)C1 (stereo unspecified) | 15µM* | ? | -11 | 2% | -1%
O=C(c1ccc(CN2CCc3ccccc3C2)cc1)N1CCc2ccccc2C1 | ? | ? | 8 | 6% | 10%
O=C(NCCNC(=O)c1cc(Cl)ccc1Cl)c1ccccn1 | -15% | -7% | -2 | 30% | -4%
Cc1ccc(NC(=O)CCc2nnc3n(CC(C)C)c(=O)c4ccccc4n23)cc1C | 26µM* | 23µM* | . | . | .
COc1ccc(NC(=O)CCc2nnc3n(Cc4ccccc4Cl)c(=O)c4ccccc4n23)cc1 | 3.3µM* | 3.3µM* | . | . | .
SMILES | DT40 TDP1 CPT | DT40 TDP1 no CPT | IL-1B inflam inh | HT1080-NT tox | HT1080 IDH1KD tx
CCc1cc(=S)n2c([nH]c3ccccc32)c1C#N | 16µM* | 23µM* | 0 | ? | ?
Cn1nc(-c2ccccc2)c(-c2nc(-c3cccc(C(F)(F)F)c3)no2)c1Cl | ? | 1.6µM* | 0 | 10% | -1%
COc1cc(/C=c2\sc3n(c2=O)C(c2ccccc2)C(c2ccccc2)=NN=3)ccc1O (stereo unspecified) | ? | 15µM* | ? | -19% | -27%
Cc1ccc2[nH]c(=O)c(CN(CCCN(C)C)C(=O)Nc3ccc(Cl)cc3)cc2c1 | 7.1µM* | 6.3µM* | -54* | 4% | 2%
CC1CC(C)(C)CC2(C1)NC(=O)N(CC(=O)N1CCN(S(=O)(=O)c3cccs3)CC1)C2=O (stereo unspecified) | ? | ? | 5 | 5% | 3%
Cc1nc(-c2ccccc2)nc2[nH]c(C(C)C)cc(=O)c12 | ? | 21µM* | -18 | -17% | 8%
COc1ccc(OC)c(-c2nc(C(=O)NCC3CCCO3)cc3c2[nH]c2ccccc23)c1 (stereo unspecified) | 18µM* | 21µM* | -23 | -12% | -11%
Cc1cc(S(=O)(=O)N2CCCC(N3CCOCC3)C2)c(C)cc1Cl (stereo unspecified) | ? | ? | 2 | -5% | -8%
O=C(NCc1cccc(F)c1)c1cccc2c1C(=O)c1ccc(Cl)cc1S2(=O)=O | ? | 5% | 0 | -10% | -18%
COC(=O)c1ccc(NC(=O)CCS(=O)(=O)c2ccc3c(c2)NC(=O)C(C)S3)cc1 (stereo unspecified) | ? | ? | 57 | -2% | -2%
CC(=O)N1CCCc2cc(S(=O)(=O)N(CCN(C)C)Cc3ccccc3)ccc21 | 2% | -16% | . | . | .
CC(NC(=O)c1cc2c(s1)CS(=O)(=O)C2)c1ccccc1 (stereo unspecified) | -6% | -10% | -5 | -8% | 0%
COc1ccc([C@@H]2[C@@H]3C(=O)N(C(C)(C)C)C(=O)[C@@H]3[C@]3(Cc4ccccc4)C(=O)N(c4ccc(Br)cc4)C(=O)N23)cc1 | 23µM* | 23µM* | 0 | -4% | 2%
CC(C)(C)NCc1cc(Br)ccc1OCc1cccs1 | ? | ? | -59* | -22% | -11%
CC1(C)Nc2ccccc2N(Cc2ccc([N+](=O)[O-])cc2)C1=O | 22% | -27% | -4 | -11% | -17%
CCOc1ccc(NC(=O)Cn2c(=O)cc(C)c3c(C)nn(-c4cccc(Cl)c4C)c32)cc1 | 26µM* | 13µM* | . | . | .
COc1ccc(C(=O)CSc2nc(-c3ccccn3)nc(C)c2Cl)cc1 | ? | ? | -12 | ? | ?
CSc1ncc(C(=O)Nc2cc(C)cc(C)c2)c(-c2ccccc2)n1 | -28% | ? | . | . | .
COc1ccc(C(=O)CN2C(=O)COc3ccccc32)cc1 | -16% | -22% | -2 | 15% | ?
CC1CCCCC1NC(=O)c1ccc(-n2cncn2)cc1 (stereo unspecified) | 13% | -12% | 11 | 9% | 0%
